Compound activity from PubChem.
Sampled rows, rich in hits. Any-hit rate of the full collection: about 3%.
SENP8 block-1: SENP8 protease inhibition | purified SENP8, Z-RLRGG-aminoluciferin cleavage, luminescence | Q96LD8 | AID 2540 | actives 1.2% (n = 330,000) | inhibition, % at 10 µM; in the data active = inhibition above about 50%
Target sequence (Q96LD8 whole entry, looked up): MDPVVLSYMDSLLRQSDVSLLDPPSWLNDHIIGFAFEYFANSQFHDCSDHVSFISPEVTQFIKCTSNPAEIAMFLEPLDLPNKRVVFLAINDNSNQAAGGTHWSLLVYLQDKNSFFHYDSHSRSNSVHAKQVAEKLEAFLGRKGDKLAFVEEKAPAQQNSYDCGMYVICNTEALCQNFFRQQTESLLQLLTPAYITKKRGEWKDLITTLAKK
SENP8 block-2: blocks human SENP8 cleavage of Nedd8 substrate; actives 0.64% (n = 360,000); inhibition, % at 20 µM; AID 602440; Q96LD8; recombinant SENP8, Nedd8 substrate fluorescence; in the data active = inhibition mostly above about 40%, no sharp cut-off; inactive = mostly below about 27%
SENP7 inh: SENP7 protease inhibition | Q9BQF6 | recombinant SENP7, Z-RLRGG-aminoluciferin luminescence, 40 min | inhibition, % at 5 µM | actives 1.5% (n = 330,000);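 active = inhibition above about 50% at the single test dose, limit read from the data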
C8 TRAIL sens: sensitizes caspase-8 expressing cells to TRAIL; NB7+C8 cells + TRAIL, ATPlite viability luminescence; inhibition (viability loss, TRAIL sensitization), % at 10 µM; actives 1% (n = 360,000); AID 624354;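 active = compounds causing at least 50% loss of cell viability in the single-dose screen, relative to plate controls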
SENP6 inh: inhibitors of human SENP6 protease; Q9GZR1; Recombinant SENP6 catalytic domain, aminoluciferin luminescence; inhibition, % at 10 µM; actives 1.8% (n = 330,000); AID 2599;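 active = inhibition above about 50% at the single tested dose, limit read from the data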
PPC-1+TRAIL kill: kills PPC-1 cancer cells in the presence of TRAIL; AID 1443; PPC-1 cells + TRAIL, ATPLite viability luminescence; cell killing (% activity), % at 4 µM or 5 µM; actives 0.41% (n = 220,000);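 active = cell killing above 50% in the first pass at 4 µM, then a duplicate retest at 5 µM averaging 50% or more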
SENP8 confirm: human SENP8 inhibition, confirmed; shares compounds with SENP7 inh; inhibition, % at 12.5 µM; Recombinant SENP8, Z-RLRGG-aminoluciferin luminescence, 60 min; actives 40% (n = 6,200);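 active = mean inhibition across replicates above about 50%, limit read from the data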
SENP6 conf: human SENP6 inhibition, confirmed | shares compounds with SENP7 inh | inhibition, % at 12.5 µM | recombinant SENP6, Z-RLRGG-aminoluciferin luminescence | AID 488915 | actives 58% (n = 6,200)
SENP7 conf: human SENP7 inhibition, confirmed; AID 488917; shares compounds with SENP7 inh; inhibition, % at 12.5 µM; actives 69% (n = 6,200); recombinant SENP7, Z-RLRGG-aminoluciferin luminescence, 40 min
Casp3 SENP sel: inhibits human caspase-3 in SENP selectivity test; shares compounds with SENP7 inh; purified caspase-3, Z-DEVD-aminoluciferin luminescence, 60 min; inhibition, % at 12.5 µM; actives 60% (n = 6,200); AID 488918;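 active = mean inhibition above about 50%, limit read from the data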
Target sequence (P42574 28-227 limits assumed): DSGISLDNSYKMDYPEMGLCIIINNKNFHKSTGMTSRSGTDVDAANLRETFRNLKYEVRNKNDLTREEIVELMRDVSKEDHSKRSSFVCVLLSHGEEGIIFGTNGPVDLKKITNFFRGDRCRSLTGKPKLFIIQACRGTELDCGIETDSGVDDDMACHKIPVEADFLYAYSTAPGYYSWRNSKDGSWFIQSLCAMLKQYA
SENP luc ctr: luminescence interference (SENP counter-screen) | shares compounds with SENP7 inh | Pre-incubated SENP8/Z-RLRGG-aminoluciferin, luciferase luminescence interference | inhibition, % at 12.5 µM | actives 39% (n = 6,200) | AID 488919;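 active = mean inhibition above about 50% when retested at one dose, limit read from the data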
A number is an active result; n = inactive; x = no result given.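 Rule for the calls, unless noted: active = mean inhibition above about 50% in the one-dose retest (limit read from the data); inactive = the rest.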

SMILES	SENP8 block-1	SENP8 block-2	SENP7 inh	C8 TRAIL sens	SENP6 inh	PPC-1+TRAIL kill	SENP8 confirm	SENP6 conf	SENP7 conf	Casp3 SENP sel	SENP luc ctr
COn1c(C)c(C(C)=O)c2c3no[n+]([O-])c3ccc21	n	n	n	n	n	n	x	x	x	x	x
Cc1ccc(C(=O)CNc2ccccc2)cc1	n	n	n	n	n	x	x	x	x	x	x
O=C(O)c1ccc(N2CCS(=O)(=O)CC2)cc1	n	n	n	n	n	n	x	x	x	x	x
CN1CCN(C(=O)c2cc3sc4ccccc4c3s2)CC1	n	n	n	n	n	n	x	x	x	x	x
CCOC(=O)C1=C(Nc2ccc(OC)cc2)OCC1=O	n	n	n	n	n	n	x	x	x	x	x
CN1C(=O)CSc2ccc(NC(=O)N3CCc4ccccc43)cc21	n	n	n	n	59	n	57	54	85	62	53
CC1CC1C(=O)Nc1nc2ccc(Cl)cc2s1 (centres undefined)	n	n	n	n	n	x	x	x	x	x	x
Fc1ccccc1-c1nc(-c2ccccc2)no1	95.3	n	98.7	n	97.9	n	n	97.3	101.8	90.2	n
COc1ccc(C(=O)Nc2ccc(N3CCCCC3)cc2)cc1Br	n	n	68	n	n	n	n	n	n	n	n
O=C(Nc1cccc(C(=O)O)c1)Nc1ccccc1Cl	93.4	n	96.7	n	95.0	n	97.7	98.1	102.8	95.6	75.4
CCc1ccc(OC(=O)/C=C/c2ccco2)cc1	69	n	81	n	89	x	n	77	94	50	n
Cn1cc(Cl)c(C(=O)Nc2nc3ccc(Cl)cc3s2)n1	n	n	95	n	68	n	n	n	67	55	n
Cc1nc2ccc(C(=O)N3CCN(Cc4ccccc4)CC3)cc2[nH]1	n	n	n	n	n	x	x	x	x	x	x
O=C(CCN1C(=O)NC2(CCCC2)C1=O)Nc1ccc(Sc2ccc(Br)cc2)cc1	x	n	x	n	x	x	x	x	x	x	x
COc1c(O)ccc(/C=C(\C#N)c2nc3ccccc3[nH]2)c1[N+](=O)[O-]	n	n	n	n	54	n	n	n	59	n	n
S=C(Nc1ccc2nsnc2c1)N1CCCCCC1	89	n	53	n	93	x	n	n	n	n	58
Cc1cc(C)cc(N(C(=O)c2csnn2)C(C(=O)NC2CCCC2)c2ccccn2)c1 (centres undefined)	n	n	n	n	n	x	x	x	x	x	x
O=C(O)c1csc(-c2cccs2)n1	57	n	n	n	n	n	n	n	n	n	n
O=C(OCc1ccccc1)N1CCC2CC1c1cc(-c3ccc4c(c3)OCO4)ccc12 (centres undefined)	x	n	x	n	x	x	x	x	x	x	x
COc1ccc(-c2cc(C(=O)N3CCOCC3)no2)cc1	n	n	55	51	51	x	54	52	83	79	53
Cc1cc(C)nc(NC(=O)c2cccs2)n1	n	n	n	n	n	n	x	x	x	x	x
CN(C)c1ccc(/C=N/n2ncc3ccccc32)cc1	68	n	n	51	76	n	n	85	97	70	n
